Assay results: ChEMBL document CHEMBL3988442, “University of Dundee, Small-Polar-MMV Screening Library” (2021)
Out of some 48,000 compounds screened, about 13,000 (27%) showed an effect of 50% or more. Some of the results follow.

Tested on: Wolbachia pipientis
Experiment: Anti-Wolbachia Cell-Based Screen
Type: functional
Set-up: scale not given: in the data most compounds retested in dose-response had high values
Details: 5 µM

| SMILES | Percent Effect [%] |
| --- | --- |
| CN(C)CCN(C)c1nc(CCc2ccccc2)nc2c1cnn2C | 4.899 |
| c1ccc(C(Cn2cccn2)Nc2cnccn2)cc1 (stereo not drawn) | 93.79 |
| [O-][S+](CCN1CCc2[nH]nc(C(F)(F)F)c2C1)c1ccccc1 (stereo not drawn) | -3.726 |
| COC(=O)c1ccc(N2CCN(C(=O)C3CCC3)C(C)C2)cc1 (stereo not drawn) | -8.706 |
| Cn1cnc(C(=O)N2CC3(CCN(S(=O)(=O)c4ccccc4)C3)C2)c1 | -0.5352 |
| CN(C)c1nccnc1C1CCN(c2cnccn2)CC1 | 116.7 |
| Cn1nc2c(cc1=O)CN(CC(=O)Nc1nncs1)CC2 | -9.972 |
| CC(C)c1cc(N[C@@H](CO)C(N)=O)n2nccc2n1 | 27.01 |
| Cc1ccc(-c2nc(C(=O)N(C)CC(=O)N3CCCC3)cs2)c(C)c1 | 2.536 |
| Cc1cnc(C)c(N2CCCC(C/C=C/c3ccccc3)(C(=O)O)C2)n1 (stereo not drawn) | -10.18 |
| Cc1ccc(S(=O)(=O)NCc2[nH]ncc2Br)cc1C | -4.089 |
| CCn1ccnc1CN1CCCN(C(=O)c2cccc(C#N)c2)CC1 | -3.279 |
| Cc1noc(C)c1C(=O)N1CCCC(c2c(C)c(=O)nc3n2CCC3)C1 (stereo not drawn) | 87.08 |
| Cc1cc(C)n(CC2CCCN2CC(=O)NC2CCOCC2)n1 (stereo not drawn) | -0.8879 |
| Cc1ccc(CNCc2nnc3n2CC(C(F)(F)F)CC3)cc1 (stereo not drawn) | -7.096 |
| Cc1ccccc1-c1noc(CN2CCn3c(nnc3C3CC3)C2)n1 | 9.498 |
| O=C([C@H]1CCCO1)N1Cc2nccn2CC(COc2cccnc2)C1 (stereo partly drawn) | 99.26 |
| Cc1ccc(N2CCCC(NC(=O)Nc3cnn(C)c3)C2=O)cc1 (stereo not drawn) | 10.21 |
| CCc1ncc2c(n1)CN(C(=O)CCCc1ccc(OC)cc1)C2 | -1.775 |
| Cl.Cn1cc(CN(Cc2ccccc2)Cc2ccccn2)cn1 | 101.3 |
| O=S(=O)(NCCNc1cc(-n2cccn2)ncn1)c1cccs1 | 12.03 |
| CC(C)n1ncc2c1NC(=O)C(C#N)C21CCCC1 (stereo not drawn) | 15.91 |
| CN(C)C(=O)N1CCCC2(CCN(Cc3ccc(Cl)c(F)c3)C2)C1 (stereo not drawn) | 2.484 |
| C[C@@]1(O)CCN(Cc2cc[nH]n2)C[C@H]1Oc1cccc(F)c1 | 94.39 |
| CC(=O)Nc1nc(CN2CCCC2Cn2cncn2)cs1 (stereo not drawn) | -0.3919 |
| CSc1c[nH]nc1NS(=O)(=O)c1ccc(C)c(C)c1 | 4.625 |
| CS(=O)(=O)N1CCCC12CCCN(C(=O)c1ccno1)C2 (stereo not drawn) | -3.748 |
| O=C(c1nnn(-c2ccc(F)cc2)n1)N1CCC(O)CC1 | 1.522 |
